These results are taken from the supplement of paper PMC9942566.

± gives the standard deviation of the averaged measurements.

The experiment concerns Serratia marcescens K904 PosmB-luxCDABE reporter (pMQ747). The experiment can be described thus: PosmB-lux reporter fold induction (RLU/OD600 relative to no-compound control), highest over Biolog concentrations; higher = stronger reporter activation. Particulars: ΔrcsB mutant CMS5177; 4 h. On the procedure:
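Serratia marcescens K904 (wild type) or its isogenic ΔrcsB mutant, carrying the Rcs-dependent PosmB-luxCDABE reporter plasmid pMQ747, was grown in LB at OD600 0.1 in Biolog Phenotype MicroArray plates PM11-20 for 4 h at 30-32°C. Each compound is present at 3-4 proprietary concentrations (not stated); per the Fig. S1 legend the value given is the highest fold over those wells. Three independent trials.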
As for `On1ccccc1=S` [1-Hydroxy-pyridine-2-thione] (Biolog plate: PM14, well positions: C5-8), the “PosmB-lux reporter fold induction” value was found to be 1.1 ± 0.053.

For the molecule `NC(=O)NO` [Hydroxyurea] (Biolog plate: PM15, well positions: H5-8), the “PosmB-lux reporter fold induction” value turned out to be 13.9 ± 5.4.

With `CCn1cc(C(=O)O)c(=O)c2cc(F)c(N3CCNCC3)nc21` [Enoxacin] (Biolog plate: PM11, well positions: E5-8), the “PosmB-lux reporter fold induction” value stood at 1.45 ± 0.3.

Regarding `O=C(O)c1ccccc1S` [Thiosalicylic acid] (Biolog plate: PM17, well positions: A9-12), the “PosmB-lux reporter fold induction” value amounted to 0.982 ± 0.15.

On to `CN[C@@H]1[C@@H](O[C@H]2O[C@H](CO)[C@@H](N)[C@H](O)[C@H]2O)OC2C[C@@H](N)[C@@H](O[C@H]3[C@H](O)[C@@H](O)[C@H](N)C[C@@H]3N)OC2[C@@H]1O` (stereo not given in full) [apramycin] (Biolog plate: PM20, well positions: A5-8), for which the “PosmB-lux reporter fold induction” value was 1.48 ± 0.21.

For `CCC(C)CCCC(=O)N[C@@H](CCN)C(=O)N[C@H](C(=O)N[C@@H](CCN)C(=O)N[C@H]1CCNC(=O)[C@H]([C@@H](C)O)NC(=O)[C@H](CCN)NC(=O)[C@H](CCN)NC(=O)[C@H](CC(C)C)NC(=O)[C@@H](CC(C)C)NC(=O)[C@H](CCN)NC1=O)[C@@H](C)O` (stereo not given in full) [Colistin] (Biolog plate: PM11, well positions: C5-8), the “PosmB-lux reporter fold induction” value turned out to be 1.1 ± 0.22.

Take `CO[C@H]1/C=C/O[C@@]2(C)Oc3c(C)c(O)c4c(O)c(cc(O)c4c3C2=O)NC(=O)/C(C)=C\C=C\[C@H](C)[C@H](O)[C@@H](C)[C@@H](O)[C@@H](C)[C@H](OC(C)=O)[C@@H]1C` [rifamycin SV] (Biolog plate: PM16, well positions: E9-12): the “PosmB-lux reporter fold induction” value is 35.4 ± 1.7.

As to `CN(C)CCC=C1c2ccccc2CCc2ccccc21` [amitriptyline] (Biolog plate: PM20, well positions: A2-4), the “PosmB-lux reporter fold induction” value is 1.16 ± 0.17.

On to `Nc1ccn(C2OC(CO)C(O)C2O)c(=O)n1` [Cytosine-1-beta-D-arabino-furanoside] (Biolog plate: PM13, well positions: E1-4), for which the “PosmB-lux reporter fold induction” value amounted to 1.91 ± 0.42.

In the case of `COc1ccc(C[C@H](N)C(=O)N[C@H]2[C@@H](O)[C@H](n3cnc4c(N(C)C)ncnc43)O[C@@H]2CO)cc1` [Puromycin] (Biolog plate: PM15, well positions: F9-12), the “PosmB-lux reporter fold induction” value is 3.56 ± 1.7.

As for `CN(C)c1ccc(C(=C2C=CC(=[N+](C)C)C=C2)c2ccc(N(C)C)cc2)cc1` [crystal violet] (Biolog plate: PM20, well positions: E1-4), the “PosmB-lux reporter fold induction” value was 1.24 ± 0.17.

Turning to `Oc1c(I)cc(Cl)c2cccnc12` [5-chloro-7-iodo-8-hydroxy-quinoline] (Biolog plate: PM16, well positions: A9-12), the “PosmB-lux reporter fold induction” value is 1.51 ± 0.53.

Take `O=C(OC[C@H]1O[C@@H](OC(=O)c2cc(O)c(O)c(OC(=O)c3cc(O)c(O)c(O)c3)c2)[C@H](OC(=O)c2cc(O)c(O)c(OC(=O)c3cc(O)c(O)c(O)c3)c2)[C@@H](OC(=O)c2cc(O)c(O)c(OC(=O)c3cc(O)c(O)c(O)c3)c2)[C@@H]1OC(=O)c1cc(O)c(O)c(OC(=O)c2cc(O)c(O)c(O)c2)c1)c1cc(O)c(O)c(OC(=O)c2cc(O)c(O)c(O)c2)c1` [tannic acid] (Biolog plate: PM17, well positions: F9-12): the “PosmB-lux reporter fold induction” value came out at 0.888 ± 0.24.

Consider `CCN(CC)CC(=O)Nc1c(C)cccc1C` [lidocaine] (Biolog plate: PM18, well positions: D9-12), for which the “PosmB-lux reporter fold induction” value amounted to 0.721 ± 0.15.

`Cc1cc(O)cc(C)c1Cl` [chloroxylenol] (Biolog plate: PM16, well positions: H5-8): the “PosmB-lux reporter fold induction” value worked out at 1.72 ± 0.43.

`CCN1CCN(C(=O)N[C@@H](C(=O)N[C@@H]2C(=O)N3[C@@H]2SC(C)(C)[C@@H]3C(=O)O)c2ccccc2)C(=O)C1=O` [Piperacillin] (Biolog plate: PM14, well positions: F5-8): the “PosmB-lux reporter fold induction” value is 1.2 ± 0.13.

Regarding `O=c1c(O)c(-c2cc(O)c(O)c(O)c2)oc2cc(O)cc(O)c12` [myricetin] (Biolog plate: PM18, well positions: G9-12), the “PosmB-lux reporter fold induction” value turned out to be 0.868 ± 0.31.

As for `CN(C)C(=O)/N=N/C(=O)N(C)C` [diamide] (Biolog plate: PM16, well positions: D5-8), the “PosmB-lux reporter fold induction” value is 2.26 ± 0.64.

Take `Cc1ncc([N+](=O)[O-])n1CC(O)CCl` (stereo not given) [ornidazole] (Biolog plate: PM20, well positions: C9-12): the “PosmB-lux reporter fold induction” value came to 1.59 ± 0.49.

Consider `CN[C@@H]1[C@H](O)[C@H](NC)[C@H]2O[C@@]3(O)C(=O)C[C@@H](C)O[C@H]3O[C@@H]2[C@H]1O` [Spectinomycin] (Biolog plate: PM12, well positions: G1-4), for which the “PosmB-lux reporter fold induction” value was 1.6 ± 0.68.

In the case of `COc1cc(Cc2cnc(N)nc2N)cc(OC)c1OC` [trimethoprim] (Biolog plate: PM16, well positions: B9-12), the “PosmB-lux reporter fold induction” value is 8.21 ± 3.9.

Regarding `CC(=O)OCC1=C(C(=O)O)N2C(=O)[C@@H](NC(=O)Cc3cccs3)[C@H]2SC1` [Cephalothin] (Biolog plate: PM11, well positions: H1-4), the “PosmB-lux reporter fold induction” value turned out to be 1.37 ± 0.15.

As for `Cn1c(=O)c2c(ncn2C)n(C)c1=O` [caffeine] (Biolog plate: PM17, well positions: H5-8), the “PosmB-lux reporter fold induction” value came out at 1.52 ± 0.34.

Turning to `CN(C)[C@@H]1C(O)=C(C(N)=O)C(=O)[C@@]2(O)C(O)=C3C(=O)c4c(O)cccc4[C@@](C)(O)[C@H]3C[C@@H]12` [Tetracycline] (Biolog plate: PM12, well positions: A5-8), the “PosmB-lux reporter fold induction” value was determined as 1.12 ± 0.097.

As for `NCC(=O)O` [Glycine] (Biolog plate: PM13, well positions: F5-8), the “PosmB-lux reporter fold induction” value came out at 1.39 ± 0.27.

With `O=c1[nH]c(=O)n([C@H]2C[C@H](O)[C@@H](CO)O2)cc1C(F)(F)F` [trifluorothymidine] (Biolog plate: PM18, well positions: B1-4), the “PosmB-lux reporter fold induction” value is 1.09 ± 0.28.

For `O=C(O)c1cc(O)c(O)c(O)c1` [gallic acid] (Biolog plate: PM19, well positions: A5-8), the “PosmB-lux reporter fold induction” value came to 1.33 ± 0.48.

With `CCc1cc(C(N)=S)ccn1` [ethionamide] (Biolog plate: PM17, well positions: B9-12), the “PosmB-lux reporter fold induction” value was 0.857 ± 0.29.

As to `NCC[C@H](O)C(=O)N[C@@H]1C[C@H](N)[C@@H](O[C@H]2O[C@H](CN)[C@@H](O)[C@H](O)[C@H]2O)[C@H](O)[C@H]1O[C@H]1O[C@H](CO)[C@@H](O)[C@H](N)[C@H]1O` [Amikacin] (Biolog plate: PM11, well positions: A2-4), the “PosmB-lux reporter fold induction” value stood at 1 ± 0.088.

Consider `CCCCCCCCCCCC[N+](C)(C)CCOc1ccccc1` [Domiphen bromide] (Biolog plate: PM15, well positions: D5-8), for which the “PosmB-lux reporter fold induction” value is 2.39 ± 0.17.

For the molecule `C[C@H]1O[C@@H](n2cc(F)c(=O)[nH]c2=O)[C@H](O)[C@@H]1O` [5-fluoro-5'-deoxyuridine] (Biolog plate: PM18, well positions: H1-4), the “PosmB-lux reporter fold induction” value amounted to 1.75 ± 0.72.

`Nc1ncn([C@@H]2O[C@H](CO)[C@@H](O)[C@H]2O)c(=O)n1` [5-azacytidine] (Biolog plate: PM16, well positions: E5-8): the “PosmB-lux reporter fold induction” value amounted to 2.23 ± 0.64.

With `NC[C@@H]1O[C@H](O[C@H]2[C@@H](O)[C@H](O[C@@H]3[C@@H](O)[C@H](N)C[C@H](N)[C@H]3O[C@H]3O[C@H](CN)[C@@H](O)[C@H](O)[C@H]3N)O[C@@H]2CO)[C@H](N)[C@@H](O)[C@@H]1O` [Neomycin] (Biolog plate: PM11, well positions: F9-12), the “PosmB-lux reporter fold induction” value stood at 1.31 ± 0.23.

In the case of `C[C@H]1c2cccc(O)c2C(=O)C2=C(O)[C@]3(O)C(=O)C(C(N)=O)=C(O)[C@@H](N(C)C)[C@@H]3[C@@H](O)[C@@H]21` [Doxycycline] (Biolog plate: PM13, well positions: C5-8), the “PosmB-lux reporter fold induction” value amounted to 1.91 ± 0.69.

Consider `CCn1cc(C(=O)O)c(=O)c2ccc(C)nc21` [Nalidixic Acid] (Biolog plate: PM11, well positions: E9-12), for which the “PosmB-lux reporter fold induction” value amounted to 8.63 ± 3.1.

For the molecule `Cc1ccccc1C(OCCN(C)C)c1ccccc1` (stereo not given) [orphenadrine] (Biolog plate: PM20, well positions: B1-4), the “PosmB-lux reporter fold induction” value worked out at 1.4 ± 0.12.

In the case of `Cc1cc(C)nc(NS(=O)(=O)c2ccc(N)cc2)n1` [Sulfamethazine] (Biolog plate: PM12, well positions: D5-8), the “PosmB-lux reporter fold induction” value was determined as 1.41 ± 0.34.

Take `[Na+].[Na+].[O]=[W](=[O])([O-])[O-]` [sodium tungstate] (Biolog plate: PM17, well positions: E9-12): the “PosmB-lux reporter fold induction” value is 0.99 ± 0.14.

In the case of `CC(C)c1nc2nc(N)nc(N)c2nc1C(C)C` [2,4-Diamino-6,7-diisopropyl-pteridine] (Biolog plate: PM12, well positions: E1-4), the “PosmB-lux reporter fold induction” value was found to be 2.91 ± 0.33.

As to `C[n+]1cc2c3c(ccc2c2ccc4cc5c(cc4c21)OCO5)OCO3` [Sanguinarine] (Biolog plate: PM14, well positions: A9-12), the “PosmB-lux reporter fold induction” value is 1.14 ± 0.32.
